Results: PubChem BioAssay AID588342 (National Center for Advancing Translational Sciences (NCATS), 2011)
Hit rate of the full screen: of about 360,000 compounds, about 25,000 (6.9%) were called active. Another 9% or so got no clear call; they are omitted. The sample holds actives, similar compounds and a random draw of the others, so the mix is not that of the screen. Unmarked numbers belong to inactive results. Calls follow the shape of the dose curve; as a rule, active = well fitted inhibition curve with a large enough effect; inconclusive = small, poorly fitted or top-dose-only effect; inactive = flat fitted curve, though single readings scatter.

Biological target: Luciferin 4-monooxygenase (Photinus pyralis) (UniProt P08659)
Sequence (P08659 whole entry, looked up): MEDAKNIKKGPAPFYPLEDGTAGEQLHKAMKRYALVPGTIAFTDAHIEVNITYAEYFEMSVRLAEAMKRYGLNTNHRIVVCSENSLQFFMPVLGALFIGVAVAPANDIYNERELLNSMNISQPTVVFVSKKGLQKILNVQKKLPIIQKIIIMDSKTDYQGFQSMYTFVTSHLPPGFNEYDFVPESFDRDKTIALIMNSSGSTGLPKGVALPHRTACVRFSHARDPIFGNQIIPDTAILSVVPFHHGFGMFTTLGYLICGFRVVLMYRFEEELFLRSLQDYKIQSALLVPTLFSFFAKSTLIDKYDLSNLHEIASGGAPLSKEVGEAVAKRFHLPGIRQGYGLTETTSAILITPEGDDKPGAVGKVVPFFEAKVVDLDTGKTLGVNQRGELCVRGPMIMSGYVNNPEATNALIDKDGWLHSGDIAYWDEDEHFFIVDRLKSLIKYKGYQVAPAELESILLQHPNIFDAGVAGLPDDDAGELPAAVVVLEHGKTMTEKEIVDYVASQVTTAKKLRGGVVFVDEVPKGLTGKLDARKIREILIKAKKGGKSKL
Test: qHTS profiling assay for firefly luciferase inhibitor/activator using purifed enzyme and Km concentrations of substrates (counterscreen for miR-21 project); also: nearly all actives have a fitted effect of over 55% in size;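 as to activity change, negative = inhibition: plate controls were vehicle for no effect and reference inhibitor for full effect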
Details: purified FLuc, luminescence inhibition; series mostly up to 57.5 µM; activity change, negative = inhibition: at the top concentration
How it was run: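 Purified P. pyralis luciferase, 10 nM final, with Km-level 10 uM D-luciferin and 10 uM ATP in 50 mM Tris acetate pH 7.5, 10 mM Mg acetate, 0.01% Tween-20, 0.05% BSA; 6-point qHTS titration about 60 µM downward; luminescence read.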
Potency is read from the fitted curve at half-maximal effect.

In order of falling “activity change, negative = inhibition” value:
1. Cc1ccc(NC(=O)CSCC(=O)Nc2sccc2C#N)cc1  9.39%
2. CC(=O)NC12CC3CC(C1)CC(C(=O)N1CCN(S(=O)(=O)c4cccs4)CC1)(C3)C2  6.36%
3. Cc1cc2nc(NC(=O)c3ccc(S(=O)(=O)N4CCOCC4)cc3)sc2cc1C  4.43%
4. CC(Sc1nnc(-c2cccs2)n1C1CC1)C(=O)NCC1CCCO1 (stereo unspecified)  4.14%
5. COc1ccccc1N1CCN(C(=O)c2c(-c3c(Cl)cccc3Cl)noc2C)CC1  4%
6. Cc1cc(C)n(CCNS(=O)(=O)c2ccc(Cl)cc2)n1  2.54%
7. O=C(CSc1ncc(CO)n1Cc1ccc(F)cc1)NCc1ccco1  2.1%
8. CCCCCCn1cc(C(=O)O)c(=O)c2cc(F)c(N3CCCCC3)cc21  1.99%
9. COc1ccc(OC)c(C(O)c2nc3ccccc3n2C)c1 (stereo unspecified)  1.76%
10. Brc1cccc(-c2nnc3n2CCC3)c1  1.44%
11. CC(OC(=O)Cc1ccc(F)cc1)C(=O)N1CCc2ccccc21 (stereo unspecified)  1.31%
12. C=CCN1C(=O)C(Cc2cccc(Cl)c2)S/C1=N/N=C/c1ccco1 (stereo unspecified)  1.23%
13. c1ccc2c(NC3C4CC5CC(C4)CC3C5)nc(N3CCOCC3)nc2c1 (stereo unspecified)  0.91%
14. Cc1ccn2c(=O)c(NC(=O)c3cccc4ccccc34)c(C)nc2c1  0.894%
15. COc1ccc(CN(C)Cc2nc3cc(OC)c(OC)cc3c(=O)[nH]2)c(OC)c1  0.629%
16. CCc1nnc(SCC(=O)Nc2cc(OC)ccc2OC)nc1CC  0.467%
17. COc1ccc(-c2nnc3n2CCCCC3)cc1  0.399%
18. CC1Cc2ccccc2N1C(=O)CSc1nnc(C2CC2)n1C (stereo unspecified)  0.0229%
19. Cc1cc(OCC(=O)Nc2ncn[nH]2)c(C)c(C)c1Br  -0.153%
20. CCN(CCCNC(=O)c1c(C)oc2ncn(CC(C)C)c(=O)c12)Cc1ccccc1  -0.305%
21. O=C1N/C(=N\N=C\c2ccco2)SC1Cc1ccc(F)cc1 (stereo unspecified)  -0.419%
22. Cc1ccccc1NC(=O)Cn1c(=O)n(Cc2ccco2)c(=O)c2ccc(C(=O)NC3CCCC3)cc21  -0.556%
23. CC(=O)c1c(C)oc2ccc(NS(=O)(=O)c3ccc(C(=O)O)cc3)cc12  -0.624%
24. N=C1C(=O)OCC1c1ccccc1NC(=O)CN1CCCCC1 (stereo unspecified)  -0.64%
25. CCc1ccccc1NC(=O)CSc1nc(C)c(C(=O)Nc2ccccc2)c(-c2ccc(Cl)cc2)c1C#N  -0.825%
26. CCN(CC)Cc1cc(C(C)=O)ccc1O  -1.11%
27. COc1cc([N+](=O)[O-])ccc1NC(=O)COC(=O)CCOc1ccc(C)cc1  -1.29%
28. COc1cccc(N2CC(NC(=O)c3ccc4ccccc4c3)CC2=O)c1 (stereo unspecified)  -1.3%
29. CCOc1ccc(/C=N\NC(=O)c2c(C)nc3cc(C)ccn23)cc1  -1.47%
30. COc1ccccc1NC(=O)Cn1cnc2ccc(S(=O)(=O)N3CCC(C)CC3)cc2c1=O  -1.78%
31. O=C(c1ccc(NS(=O)(=O)c2ccc3[nH]c(=O)[nH]c3c2)cc1)N1CCCCC1  -2.18%
32. CNC(=O)c1nnn(-c2ccccc2)c1C(=O)NC  -2.19%
33. Cc1ccc(OC(=O)CSc2nnc(-c3cccs3)o2)cc1  -2.44%
34. CCOc1ccccc1NC(=O)C1=C(C)Nc2ncnn2C1c1ccc(NC(C)=O)cc1 (stereo unspecified)  -2.67%
35. O=C(c1c(Cl)cccc1Cl)N1CCN(c2cccc3[nH]ccc23)CC1  -2.83%
36. COc1ccc(OC)c(NC(=O)C2CCN(S(=O)(=O)c3ccc(C)cc3)CC2)c1  -3.03%
37. COc1ccccc1-c1nnc(SCC(N)=O)o1  -3.36%
38. Cc1cccc(C)c1Nc1nnc(SCC(=O)Nc2sccc2C#N)s1  -3.48%
39. CC(=O)c1ccc2c(c1)c1ccccc1n2CC(C)C  -4.18%
40. CCCN(CC(=O)Nc1ccccc1C)C(=O)c1ccc2[nH]c3c(c2c1)CC(C)CC3 (stereo unspecified)  -4.18%
41. CN(Cc1ccccc1)C(=O)c1cn(C)c2ccc(S(=O)(=O)N3CCCCC3)cc2c1=O  -4.69%
42. O=C(OCC(=O)N1CCCCCC1)c1cnc(Cl)c(Cl)c1  -4.72%
43. O=S(=O)(NCCc1csc(-c2ccccc2)n1)c1cccnc1  -5.44%
44. COc1cccc(C2C(C(=O)Nc3ccc(C)cc3C)=C(C)Nc3c(C(=O)Nc4ccccc4)cnn32)c1 (stereo unspecified)  -5.82%
45. CC1=Nc2cc(C(=O)NCc3ccc(C)cc3)ccc2Sc2ccc(Cl)cc21  -7.52%
46. CC(C)(C)OC(=O)N1CCC(c2c(C(=O)N3CCc4ccccc4C3)cnn2-c2ccc(F)cc2)CC1  -7.72%
47. COc1ccc(CCC(=O)NCCc2csc(-c3ccc(Cl)cc3)n2)cc1  -10.6%
48. COc1ccc(Oc2cn[nH]c2-c2ccc(OC)cc2O)cc1  -12.5%
49. CC(C(=O)O)n1cnc2sc3c(c2c1=O)CCCC3 (stereo unspecified)  -12.5%
50. CC(C)(C)c1ccc(C(=O)Nc2ccc3c(c2)CCCN3C(=O)c2cccs2)cc1  -13.7%
51. CC(C)(C)OC(=O)NCCCCCNC(=O)c1nc[nH]c1C(=O)NCc1ccccc1  -15.1%
52. O=C(Nc1ccc(S(=O)(=O)Nc2nccs2)cc1)c1cccc(S(=O)(=O)N2CCOCC2)c1  -17.3%
53. O=C(NCC(=O)N1CCN(c2ccccc2O)CC1)c1ccc2ccccc2c1  -17.3%

With `O=C(NCCc1csc(-c2ccccc2)n1)c1ccccc1F` the Potency was 26.9 µM (active).
For `O=c1ccc2c(-c3ccccc3S(=O)(=O)O)c3ccc(O)c(O)c3oc-2c1O`, the Potency was 13.5 µM (active).
`Cc1ccc(NC(=O)C(=O)NCc2ccc(/C=N/NC(=O)c3c(C)nc4cc(C)ccn34)o2)cc1` was tested, and the Potency was 2.13 µM (active).
For `COc1ccc(CN2C(=O)C(C)S/C2=N/N=C/c2ccco2)cc1` (stereo unspecified), the Potency was 15.1 µM (active).
For `COc1ccc(/C=C2/C(=O)OCc3cc(OC)c(OC)cc32)c(OC)c1`, the Potency was 12 µM (active).
With `COc1ccc(-c2nnc(SCC(=O)c3cccs3)o2)c(OC)c1` the Potency was 2.39 µM (active).
In the case of `O=C(Nc1nc2cc3c(cc2s1)OCCO3)c1cccc(S(=O)(=O)N2CCOCC2)c1`, the Potency is reported as 7.57 µM (active).
In the case of `COc1ccc(-c2nc3n(c2Br)CCC3)cc1`, the Potency is reported as 7.57 µM (active).
For `CC(=O)CCC(=O)c1ccc2ccccc2c1`, the Potency was 26.9 µM (active).
For `CC(=O)c1ccc2c(ccc3ccccc32)c1`, the Potency was 21.3 µM (active).
In the case of `O=C(O)c1ccc(NS(=O)(=O)c2ccc3c(c2)C(=O)c2cc(S(=O)(=O)Nc4ccc(C(=O)O)cc4)ccc2-3)cc1`, the Potency is reported as 23.9 µM (active).
`O=C(c1ccc2ccccc2n1)N1CCN(c2ccccc2Cl)CC1` was tested, and the Potency was 16.9 µM (active).
With `Cc1csc(SCC(=O)Nc2sccc2C#N)n1` the Potency was 2.13 µM (active).
